Source: PubChem BioAssay
Calls of active or inactive are those of the source. Unless noted, no rule for the calls is given here.

Key:
[1] = anti-His antibody binders, primary screen, artefact control for SMM control protein annotation, biochemical, small-molecule microarray, 635 nm fluorescence (AID 1128); details: anti-His Alexa647 antibody binding, higher = more signal;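 also: score merges feature fluorescence with signal-to-noise for each printed compound spot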
[2] = system: Human papillomavirus type 1a E7 protein (residues 1-88); experiment: HPV1a E7 small-molecule binders, primary screen, biochemical, small-molecule microarray, residues 1-88, 635 nm (AID 1129); details: small-molecule microarray binding, fluorescence 635 nm; higher = more signal
[3] = target: Focal adhesion kinase 1 (Homo sapiens) (UniProt Q05397); experiment: small-molecule microarray binders of FAK, primary screen, biochemical, 635/667 nm fluorescence, BSA, DTT (AID 1130); details: PTK2 binding, 635 nm fluorescence, higher = more signal;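 also: composite of spot emission at 667 nm and signal to noise over triplicate slides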
Focal adhesion kinase 1 (Homo sapiens), sequence (Q05397 whole entry, looked up): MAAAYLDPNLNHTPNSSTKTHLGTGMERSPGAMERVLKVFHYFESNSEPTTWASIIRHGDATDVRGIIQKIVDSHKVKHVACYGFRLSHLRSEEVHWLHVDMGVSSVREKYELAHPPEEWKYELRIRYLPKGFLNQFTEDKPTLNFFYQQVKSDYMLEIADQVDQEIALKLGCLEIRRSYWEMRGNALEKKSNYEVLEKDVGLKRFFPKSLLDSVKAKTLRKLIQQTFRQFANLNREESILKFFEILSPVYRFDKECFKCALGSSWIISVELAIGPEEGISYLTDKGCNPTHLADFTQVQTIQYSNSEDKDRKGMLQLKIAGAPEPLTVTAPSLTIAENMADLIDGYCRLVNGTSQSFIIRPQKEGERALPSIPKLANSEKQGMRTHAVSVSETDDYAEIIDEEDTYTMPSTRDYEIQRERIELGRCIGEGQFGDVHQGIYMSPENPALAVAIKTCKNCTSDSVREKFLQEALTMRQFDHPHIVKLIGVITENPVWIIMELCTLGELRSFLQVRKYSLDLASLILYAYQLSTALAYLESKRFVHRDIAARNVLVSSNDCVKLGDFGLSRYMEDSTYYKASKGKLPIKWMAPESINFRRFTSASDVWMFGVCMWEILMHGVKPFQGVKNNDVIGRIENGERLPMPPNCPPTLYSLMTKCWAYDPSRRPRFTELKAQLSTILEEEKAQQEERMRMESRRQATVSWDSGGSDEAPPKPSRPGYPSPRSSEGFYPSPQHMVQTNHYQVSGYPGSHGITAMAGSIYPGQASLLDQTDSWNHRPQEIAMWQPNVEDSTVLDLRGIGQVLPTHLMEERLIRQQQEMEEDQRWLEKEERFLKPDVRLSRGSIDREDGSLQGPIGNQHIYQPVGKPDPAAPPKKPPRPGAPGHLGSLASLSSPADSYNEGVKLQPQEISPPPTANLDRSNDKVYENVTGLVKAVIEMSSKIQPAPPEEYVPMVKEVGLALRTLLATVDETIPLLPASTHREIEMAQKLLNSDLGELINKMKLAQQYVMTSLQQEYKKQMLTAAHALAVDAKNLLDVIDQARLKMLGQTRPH

[4] = system: Fibrinogen (Alexa647-labelled); experiment: fibrinogen binders on compound microarrays, profiling panel, artefact control for SMM control-protein annotation, biochemical, small-molecule microarray, 635/667 nm fluorescence (AID 1131); details: fibrinogen-A647 binding fluorescence, higher = more signal;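 also: z-score merges 667 nm fluorescence with per-spot signal-to-noise over triplicate slides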
[5] = target: Follistatin (Homo sapiens) (UniProt P19883); experiment: follistatin binders on small-molecule microarrays, primary screen, biochemical, small-molecule microarray, 635/667 nm fluorescence (AID 1132); details: FST binding, 635 nm fluorescence, higher = more signal
Follistatin (Homo sapiens), sequence (P19883 whole entry, looked up): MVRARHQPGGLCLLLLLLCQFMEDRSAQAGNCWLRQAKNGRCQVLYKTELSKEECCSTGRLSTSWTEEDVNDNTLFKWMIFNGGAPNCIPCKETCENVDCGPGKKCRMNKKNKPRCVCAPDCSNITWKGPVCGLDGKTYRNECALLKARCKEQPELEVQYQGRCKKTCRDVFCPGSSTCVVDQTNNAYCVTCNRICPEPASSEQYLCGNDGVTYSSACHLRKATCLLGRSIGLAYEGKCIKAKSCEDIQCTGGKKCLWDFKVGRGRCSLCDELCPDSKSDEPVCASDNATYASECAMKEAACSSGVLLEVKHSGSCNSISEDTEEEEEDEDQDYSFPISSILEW

[6] = target: Fibroblast growth factor 2 (Homo sapiens) (UniProt P09038); experiment: FGF2 binders on small-molecule microarrays, primary screen, biochemical, small-molecule microarray, 635/667 nm fluorescence (AID 1133); details: small-molecule microarray binding, FGF2, fluorescence 635/667; higher = more signal
Fibroblast growth factor 2 (Homo sapiens), sequence (P09038 whole entry, looked up): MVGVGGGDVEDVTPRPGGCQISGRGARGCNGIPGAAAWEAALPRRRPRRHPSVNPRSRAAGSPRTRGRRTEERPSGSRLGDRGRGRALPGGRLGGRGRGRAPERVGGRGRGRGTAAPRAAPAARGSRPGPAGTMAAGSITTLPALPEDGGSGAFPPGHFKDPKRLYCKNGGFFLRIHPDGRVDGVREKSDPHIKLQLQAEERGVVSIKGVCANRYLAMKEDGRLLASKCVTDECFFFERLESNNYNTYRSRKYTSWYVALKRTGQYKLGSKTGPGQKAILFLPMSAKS

[7] = mitochondrial membrane potential change in A549 cells, profiling panel, cell-based, JC-1 fluorescence, basal, 24 h, 100 nL (AID 1138); details: higher = more signal;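 also: A549 lung adenocarcinoma cells under basal conditions with no added stimulus; test concentration not given here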
[8] = system: Lefty1; experiment: Lefty1 binders on small-molecule microarrays, primary screen, biochemical, small-molecule microarray, 635/667 nm fluorescence (AID 1139); details: small-molecule microarray binding, fluorescence 635/667; higher = more signal
[9] = system: wheat germ agglutinin (Triticum aestivum), Alexa647-labelled; experiment: wheat germ agglutinin binders on compound microarrays, profiling panel, artefact control for SMM control-protein annotation, biochemical, small-molecule microarray, 635/667 nm fluorescence (AID 1140); details: WGA-A647 binding, 635 nm fluorescence, higher = more signal;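 also: score merges 667 nm feature emission with signal to noise over triplicate slides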
[10] = target: Luciferin 4-monooxygenase (Photinus pyralis) (UniProt P08659); experiment: firefly luciferase enzyme inhibitors, primary screen, biochemical, luminescence, purified enzyme, 2006 set (AID 1141); details: SteadyGlo luminescence, 30 min, higher = more signal, called active from +8 up or from −8 down;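 also: cell-free assay with purified firefly luciferase at 100 ng per well in PBS; test concentration not given here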
Luciferin 4-monooxygenase (Photinus pyralis), sequence (P08659 whole entry, looked up): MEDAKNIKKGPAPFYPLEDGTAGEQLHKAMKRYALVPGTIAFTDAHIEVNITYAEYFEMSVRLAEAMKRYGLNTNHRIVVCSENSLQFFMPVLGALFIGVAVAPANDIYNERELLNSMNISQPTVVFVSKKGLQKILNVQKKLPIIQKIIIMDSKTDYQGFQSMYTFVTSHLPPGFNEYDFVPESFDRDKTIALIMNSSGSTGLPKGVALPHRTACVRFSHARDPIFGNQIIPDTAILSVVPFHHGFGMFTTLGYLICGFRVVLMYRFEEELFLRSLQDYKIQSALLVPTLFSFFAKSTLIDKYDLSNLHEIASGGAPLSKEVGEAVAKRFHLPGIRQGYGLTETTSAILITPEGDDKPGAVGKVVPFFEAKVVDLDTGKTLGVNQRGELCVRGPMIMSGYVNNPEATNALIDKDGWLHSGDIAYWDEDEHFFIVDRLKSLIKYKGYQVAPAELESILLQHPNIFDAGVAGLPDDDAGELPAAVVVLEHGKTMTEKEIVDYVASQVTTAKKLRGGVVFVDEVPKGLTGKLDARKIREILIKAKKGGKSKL

[11] = system: Wnt5a (protein binding on small-molecule microarray); experiment: Wnt5a binders on small-molecule microarray, primary screen, biophysical, 635/667 nm fluorescence (AID 1142); details: 635 nm fluorescence, higher = more signal;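 also: fluorescence read at 667 nm with signal to noise per printed feature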
[12] = cell viability in Huh7 cells, primary screen, cytotoxicity control for HCV replication inhibitor project, CellTiter-Glo luminescence, basal, 48 h (AID 1143); details: Huh7 HCV replicon, higher = more signal, called active from +8 up or from −8 down;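 also: Huh7 hepatoma cells carrying a hepatitis C replication reporter with no stimulus; test concentration not given here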
[13] = P. aeruginosa biofilm formation inhibitors, primary screen, PAO1 strain, BacTiter-Glo luminescence, LB-PBS (AID 1144); details: 12 h, higher = more signal
[14] = CREB reporter modulators without forskolin, primary screen, cell-based, PC12, CRE-LacZ reporter, unstimulated (AID 1145); details: no forskolin, luminescence, 4.5 h, higher = more signal, called active from +8 up or from −8 down
[15] = CREB reporter modulators under forskolin, primary screen, cell-based, PC12, CRE-LacZ reporter, forskolin-stimulated (AID 1146); details: luminescence, 4.5 h, higher = more signal, called active from +8 up or from −8 down;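 also: PC12 cells with 6xCRE LacZ reporter stimulated by forskolin 10 µM; beta-galactosidase reporter signal reflecting CREB driven transcription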
[16] = target: Streptavidin (Streptomyces avidinii) (UniProt P22629); experiment: streptavidin binders on small-molecule microarray, primary screen, artefact control for SMM compound annotation, biophysical, 635/667 nm fluorescence (AID 1147); details: streptavidin binding, higher = more signal;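 also: signal reflects streptavidin binding to arrayed compounds as a control protein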
Streptavidin (Streptomyces avidinii), sequence (P22629 whole entry, looked up): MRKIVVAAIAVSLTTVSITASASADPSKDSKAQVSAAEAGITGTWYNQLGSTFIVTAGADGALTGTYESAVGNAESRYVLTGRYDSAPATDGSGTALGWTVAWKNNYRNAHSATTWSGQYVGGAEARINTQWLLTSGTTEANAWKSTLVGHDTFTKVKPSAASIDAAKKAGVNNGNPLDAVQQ

[17] = small-molecule binders of probe aInhba, primary screen, biochemical, small-molecule microarray, 635/667 nm fluorescence (AID 1148); details: higher = more signal;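 also: score merges 667nm spot fluorescence with signal-to-noise for antibody binding to printed compounds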
[18] = target: Torsin-1A (Homo sapiens) (UniProt O14656); experiment: torsin A binders from cell lysate, primary screen, small-molecule microarray, wild-type, 635/667 nm (AID 1149); details: COS7 hTOR1A-WT lysate, 635 nm fluorescence, higher = more signal
Torsin-1A (Homo sapiens), sequence (O14656 whole entry, looked up): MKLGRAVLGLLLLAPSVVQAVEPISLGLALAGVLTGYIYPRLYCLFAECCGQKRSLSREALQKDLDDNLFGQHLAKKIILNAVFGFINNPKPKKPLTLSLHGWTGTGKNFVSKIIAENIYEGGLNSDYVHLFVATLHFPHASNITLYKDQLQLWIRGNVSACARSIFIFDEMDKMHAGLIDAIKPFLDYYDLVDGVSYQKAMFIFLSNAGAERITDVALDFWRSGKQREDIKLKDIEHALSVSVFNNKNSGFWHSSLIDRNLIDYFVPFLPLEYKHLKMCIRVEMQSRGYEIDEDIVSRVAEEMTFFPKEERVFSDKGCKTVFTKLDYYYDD

[19] = target: Torsin-1A (Homo sapiens) (UniProt O14656); experiment: small-molecule binders of mutant TOR1A in lysate, primary screen, cell lysate, small-molecule microarray, COS7 lysate, 635/667 nm fluorescence (AID 1150); details: COS7 hTOR1A mutant lysate, 635 nm fluorescence, higher = more signal;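 also: score pools 667 nm emission and signal to noise measuring lysate protein binding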
[20] = system: Sonic hedgehog protein (Shh); experiment: small-molecule binders of Shh protein, primary screen, biochemical, small-molecule microarray, 635/667 nm fluorescence (AID 1151); details: small-molecule microarray binding, 635 nm fluorescence; higher = more signal;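 also: Shh protein binding to compounds spotted on small-molecule microarray slides; score combines spot fluorescence intensity with signal-to-noise across triplicate slides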

Structure (SMILES) | composite z-score [1] | composite z-score [2] | composite z-score [3] | composite z-score [4] | composite z-score [5] | composite z-score [6] | z-score [7] | composite z-score [8] | composite z-score [9] | z-score [10] | composite z-score [11] | z-score [12] | z-score [13] | z-score [14] | z-score [15] | composite z-score [16] | composite z-score [17] | composite z-score [18] | composite z-score [19] | composite z-score [20]
O=C1C2C=CC(C(O)c3cccs3)N(Nc3ccccc3)C2C(=O)N1c1ccccc1 (stereo not given) | -0.0476 | -0.741 | 0.948 | 0.183 | 0.761 | -0.473 | -0.4 | -0.289 | 0.253 | -0.802 (inactive) | 0.114 | -2.55 (inactive) | -0.991 (inactive) | -0.136 (inactive) | 0.592 (inactive) | 0.195 | -0.0604 | -0.372 | -0.629 | 0.0003
C=CCC(OC(C)=O)[C@@H]1[C@@H](N(Cc2cccc3ccccc23)C(=O)c2cccc3ccccc23)c2cc(OCCCO)ccc2N1C(=O)Cc1ccc2ccccc2c1 (stereo not given in full) | 0.866 | -0.0855 | 0.119 | -0.438 | 0.832 | 0.448 | 0.169 | 0.093 | 0.457 | 1.06 (inactive) | -0.0137 | -1.61 (inactive) | 0.576 (inactive) | -0.36 (inactive) | 0.272 (inactive) | -0.166 | 0.0497 | -1.07 | -0.736 | 0.882
CCCCCN1CC=CC23O[C@@H]4C=CCOC(=O)[C@@H]4[C@H]2C(=O)N(CCCCCO)[C@@H]3C1=O (stereo not given in full) | 0.584 | -0.465 | 0.0875 | -1.87 | -0.232 | -0.486 | -0.465 | 0.604 | 0.0764 | 0.517 (inactive) | -0.659 | -0.211 (inactive) | -1.51 (inactive) | -1.45 (inactive) | -0.151 (inactive) | -0.735 | -0.213 | 0.459 | 2.16 | 0.32
CCc1cccc(NC(=O)O[C@H]2[C@H](OC(=O)Nc3ccc4c(c3)OCO4)[C@H](OC(=O)Nc3ccc4c(c3)OCO4)[C@@H](OC)O[C@@H]2CO)c1 | 2.14 | 1.24 | -0.164 | 0.97 | 0.987 | 0.0183 | -0.308 | 0.478 | 0.815 | -10.5 (active) | 0.322 | -4.18 (inactive) | -0.373 (inactive) | -0.3 (inactive) | -0.321 (inactive) | 0.0602 | 0.0497 | 0.138 | 0.97 | 1.91
CC(C)C[C@@H]1NC(=O)C([C@@H](C)OCc2ccccc2)NC(=O)[C@@]23C(=O)N[C@@H](Cc4ccccc4)C2[C@H](C)[C@@]2(C)O[C@H]2C3/C=C/CC/C=C/CNC1=O (stereo not given in full) | 0.48 | 0.809 | 0.87 | -0.209 | 0.761 | 1.11 | 0.728 | 0.659 | 0.503 | 0.533 (inactive) | 0.237 | -4.9 (inactive) | -0.469 (inactive) | 1.76 (inactive) | -1.52 (inactive) | 0.264 | -0.206 | -0.608 | 0.32 | 1.07
CCCCC(=C=CC[C@@H](O)c1ccc(OCCO)cc1)C[C@@H](O)c1ccccn1 | -0.0662 | 0.731 | 0.178 | 0.141 | 1.22 | 0.611 | 0.176 | 1.47 | -0.146 | -1.12 (inactive) | 0.158 | -1.31 (inactive) | 0.412 (inactive) | 14.6 (active) | -0.0387 (inactive) | -0.0544 | 0.0569 | 0.634 | 0.51 | 1.48
CC(C)C[C@@H]1NC(=O)[C@H]2C[C@@H](C(=O)NCCCCCNC(=O)CS)[C@@H](c3ccc(O)cc3)N2C1=O | 2.05 | 1.24 | 1.19 | 0.201 | 1.33 | 1.62 | -1.22 | 0.497 | 0.408 | -1.76 (inactive) | 0.702 | -0.153 (inactive) | -0.215 (inactive) | 0.135 (inactive) | -0.908 (inactive) | 0.413 | -0.116 | 0.6 | 0.997 | 1.35
CCN(CC)c1ccc(N2CC=CC34O[C@@H]5C=CCOC(=O)[C@@H]5[C@H]3C(=O)N(CCCO)[C@@H]4C2=O)cc1 (stereo not given in full) | 1.53 | -1.05 | -0.0534 | -0.973 | -0.658 | -0.576 | -0.125 | -0.923 | -0.245 | -0.803 (inactive) | -0.121 | -2.34 (inactive) | -0.527 (inactive) | -0.228 (inactive) | -0.905 (inactive) | -1.39 | -0.128 | 0.0507 | 2.46 | -0.0981
CC(C)C[C@H]1NC(=O)[C@@]23C(=O)N[C@@H](Cc4ccccc4)C2[C@H](C)[C@@]2(C)O[C@H]2C3/C=C/C/C=C\CNC(=O)[C@@H]2CCCN2C1=O (stereo not given in full) | -0.17 | -0.0447 | -0.171 | 0.789 | 0.614 | 0.829 | -0.0387 | 0.661 | 0.032 | -0.575 (inactive) | 0.275 | -0.264 (inactive) | 0.341 (inactive) | 0.13 (inactive) | 0.865 (inactive) | -0.362 | -0.0471 | -0.056 | -0.0683 | 1.55
C=CC[C@]1(C(=O)NCCCOC)N=C(c2ccc(OCCCO)cc2)O[C@H]1c1ccccc1 | 1.19 | 1.21 | 0.0442 | -0.922 | 1.29 | -0.9 | 0.266 | -0.689 | 0.566 | 0.436 (inactive) | 0.274 | -2.26 (inactive) | -0.747 (inactive) | 0.857 (inactive) | 0.15 (inactive) | -0.0374 | -0.0986 | 0.872 | 1.37 | -1.62
